# Laboratory results: PubChem BioAssay (NCATS)
# Records with an inconclusive call do not appear. A call without a number means that no potency is given here. Activity calls are given as the source filed them. Calls come from the whole dose curve; as a rule, active = well fitted curve in the direction sought with a large enough effect; inconclusive = small, poorly fitted or top-dose-only effect, or another doubt; inactive = no such curve, though single readings can be large; an effect the other way counts as inactive or inconclusive.
# Experiment: qHTS of pediatric cancer cell lines to identify multiple opportunities for drug repurposing: Primary screen for RD cells (AID 1347104); note: nearly all actives have a fitted effect of over 55% in size; note: potency is the fitted concentration of half-maximal effect
# Conditions: RD rhabdomyosarcoma viability, CellTiter-Glo luminescence, 48 h; series mostly up to 46 µM; activity change, negative = cytotoxic: at the top concentration
# Procedure, shortened: (§1)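 Phenotypic viability qHTS, 48 h compound exposure, CellTiter-Glo luminescence read-out; multi-concentration dosing so that potency and efficacy derive directly from the primary screen's curves.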
SMILES,Potency,"activity change, negative = cytotoxic"
Cn1c(=O)c2[nH]cnc2n(C)c1=O,inactive,–
O=c1[nH]cc(F)c(=O)[nH]1,–,-6.95% (inactive)
Clc1ccccc1C(c1ccccc1)(c1ccccc1)n1ccnc1,18.7 µM (active),–
CC(COc1ccccc1)N(CCCl)Cc1ccccc1 (stereo not drawn),–,-5.29% (inactive)

# Experiment: qHTS of pediatric cancer cell lines to identify multiple opportunities for drug repurposing: Primary screen for MG 63 (6-TG R) cells (AID 1347105); note: nearly all actives have a fitted effect of over 50% in size; note: potency is the fitted concentration of half-maximal effect
# Conditions: MG 63 (6-TG R) viability, CellTiter-Glo, 48 h; series mostly up to 46 µM; activity change, negative = cytotoxic: at the top concentration
# Procedure, shortened: as §1
SMILES,Potency,"activity change, negative = cytotoxic"
Cc1cn([C@H]2C[C@H](N=[N+]=[N-])[C@@H](CO)O2)c(=O)[nH]c1=O,inactive,–
CC(C)(Oc1ccc(C2CC2(Cl)Cl)cc1)C(=O)O (stereo not drawn),–,-1.86% (inactive)
CC12CC3CC(C)(C1)CC(N)(C3)C2,–,-9.69% (inactive)
COc1ccc2c(c1)c(CC(=O)O)c(C)n2C(=O)c1ccc(Cl)cc1,inactive,–
CCOC(=O)Nc1ccc(NCc2ccc(F)cc2)nc1N,inactive,–
C[C@H]1c2cccc(O)c2C(O)=C2C(=O)[C@]3(O)C(O)=C(C(N)=O)C(=O)[C@@H](N(C)C)[C@@H]3[C@@H](O)[C@@H]21,inactive,–
NC12CC3CC(CC(C3)C1)C2,inactive,–
CN(C)CCC=C1c2ccccc2C=Cc2ccccc21,inactive,–
CN1C(C(=O)Nc2ccccn2)=C(O)c2ccccc2S1(=O)=O,inactive,–
CC1(CN2CCC(n3c(=O)[nH]c4ccccc43)CC2)OCc2ccccc2-n2cccc21 (stereo not drawn),inactive,–
CN1CCC(=C2c3ccccc3CC(=O)c3sccc32)CC1,23.5 µM (active),–
COc1ccccc1OCCNCC(O)COc1cccc2[nH]c3ccccc3c12 (stereo not drawn),inactive,–
CC(CCc1ccc(O)cc1)NCCc1ccc(O)c(O)c1 (stereo not drawn),–,-14.2% (inactive)
Cc1cc(C(C)(C)C)cc(C)c1CC1=NCCN1,inactive,–
Cc1cn([C@H]2C=C[C@@H](CO)O2)c(=O)[nH]c1=O,inactive,–
COc1ccc2[nH]cc(CCNC(C)=O)c2c1,inactive,–
COc1ccccc1OCC(O)CN1CCN(CC(=O)Nc2c(C)cccc2C)CC1 (stereo not drawn),inactive,–
C[C@](N)(Cc1ccc(O)c(O)c1)C(=O)O,inactive,–
Fc1ccc([C@@H]2CCNC[C@H]2COc2ccc3c(c2)OCO3)cc1,inactive,–
O=C1Cc2cc(CCN3CCN(c4nsc5ccccc45)CC3)c(Cl)cc2N1,inactive,–
CC(C(=O)O)c1cccc(C(=O)c2ccccc2)c1 (stereo not drawn),inactive,–
O=c1c(-c2ccc(O)cc2)coc2cc(O)cc(O)c12,inactive,–
CC1COc2c(N3CCN(C)CC3)c(F)cc3c(=O)c(C(=O)O)cn1c23 (stereo not drawn),inactive,–
Cn1c(=O)c2[nH]cnc2n(C)c1=O,inactive,–
CN1CCC(=C2c3ccccc3C=Cc3ccccc32)CC1,–,-4.39% (inactive)
O=c1[nH]cc(F)c(=O)[nH]1,inactive,–
Clc1ccccc1C(c1ccccc1)(c1ccccc1)n1ccnc1,inactive,–
CC(COc1ccccc1)N(CCCl)Cc1ccccc1 (stereo not drawn),inactive,–
Cc1ccc(-c2cc(C(F)(F)F)nn2-c2ccc(S(N)(=O)=O)cc2)cc1,inactive,–

# Experiment: qHTS of pediatric cancer cell lines to identify multiple opportunities for drug repurposing: Primary screen for control Hh wild type fibroblast cells (AID 1347106);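 note: a drop in luminescence marks cytotoxicity and a rise apparent proliferation; nearly all actives have a fitted effect of over 55% in size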
# Conditions: Hh wild-type fibroblast viability, CellTiter-Glo luminescence, 48 h; series mostly up to 46 µM; activity change, negative = cytotoxic: at the top concentration
# Procedure, shortened: (§2)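 Viability after 48 h compound treatment at 37C, 500-1,000 cells/well, read as ATP luminescence with CellTiter-Glo. Primary screens used 11-point (MIPE, 0.78 nM-46 µM) or 8-point (NPC, 0.59 nM-46 µM) final concentrations; follow-up screens used 11-point dilutions.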
SMILES,Potency,"activity change, negative = cytotoxic"
CC(C)(Oc1ccc(C2CC2(Cl)Cl)cc1)C(=O)O (stereo not drawn),inactive,–
CC12CC3CC(C)(C1)CC(N)(C3)C2,inactive,–
COc1ccc2c(c1)c(CC(=O)O)c(C)n2C(=O)c1ccc(Cl)cc1,inactive,–
NC12CC3CC(CC(C3)C1)C2,inactive,–
CN1C(C(=O)Nc2ccccn2)=C(O)c2ccccc2S1(=O)=O,inactive,–
Nc1nc2c(ncn2COC(CO)CO)c(=O)[nH]1,–,4.64% (inactive)
COc1ccccc1OCCNCC(O)COc1cccc2[nH]c3ccccc3c12 (stereo not drawn),inactive,–
OCCN(CCO)c1nc(N2CCCCC2)c2nc(N(CCO)CCO)nc(N3CCCCC3)c2n1,inactive,–
Cc1cn([C@H]2C=C[C@@H](CO)O2)c(=O)[nH]c1=O,–,-2.25% (inactive)
Fc1ccc([C@@H]2CCNC[C@H]2COc2ccc3c(c2)OCO3)cc1,inactive,–
Cn1cnc2c1c(=O)[nH]c(=O)n2C,–,-2.8% (inactive)
O=C1Cc2cc(CCN3CCN(c4nsc5ccccc45)CC3)c(Cl)cc2N1,inactive,–
CC(C(=O)O)c1cccc(C(=O)c2ccccc2)c1 (stereo not drawn),inactive,–
O=c1c(-c2ccc(O)cc2)coc2cc(O)cc(O)c12,inactive,–
CC1COc2c(N3CCN(C)CC3)c(F)cc3c(=O)c(C(=O)O)cn1c23 (stereo not drawn),inactive,–
Cn1c(=O)c2[nH]cnc2n(C)c1=O,inactive,–
CN1CCC(=C2c3ccccc3C=Cc3ccccc32)CC1,inactive,–
O=c1[nH]cc(F)c(=O)[nH]1,inactive,–
CCC1(c2ccccc2)C(=O)NCNC1=O,–,-0.828% (inactive)
CC(COc1ccccc1)N(CCCl)Cc1ccccc1 (stereo not drawn),inactive,–

# Experiment: qHTS of pediatric cancer cell lines to identify multiple opportunities for drug repurposing: Primary screen for Rh30 cells (AID 1347107); note: nearly all actives have a fitted effect of over 75% in size
# Conditions: Rh30 rhabdomyosarcoma viability, CellTiter-Glo luminescence, 48 h; series mostly up to 46 µM; activity change, negative = cytotoxic: at the top concentration
# Procedure, shortened: as §2
SMILES,outcome,"activity change, negative = cytotoxic"
Cc1cn([C@H]2C[C@H](N=[N+]=[N-])[C@@H](CO)O2)c(=O)[nH]c1=O,inactive,–
CC(C)(Oc1ccc(C2CC2(Cl)Cl)cc1)C(=O)O (stereo not drawn),–,24.1% (inactive)
CC12CC3CC(C)(C1)CC(N)(C3)C2,–,16.4% (inactive)
COc1ccc2c(c1)c(CC(=O)O)c(C)n2C(=O)c1ccc(Cl)cc1,–,6.85% (inactive)
CCOC(=O)Nc1ccc(NCc2ccc(F)cc2)nc1N,inactive,–
C[C@H]1c2cccc(O)c2C(O)=C2C(=O)[C@]3(O)C(O)=C(C(N)=O)C(=O)[C@@H](N(C)C)[C@@H]3[C@@H](O)[C@@H]21,inactive,–
NC12CC3CC(CC(C3)C1)C2,inactive,–
CN(C)CCC=C1c2ccccc2C=Cc2ccccc21,inactive,–
CN1C(C(=O)Nc2ccccn2)=C(O)c2ccccc2S1(=O)=O,inactive,–
CC1(CN2CCC(n3c(=O)[nH]c4ccccc43)CC2)OCc2ccccc2-n2cccc21 (stereo not drawn),inactive,–
CN1CCC(=C2c3ccccc3CC(=O)c3sccc32)CC1,–,12.2% (inactive)
Nc1nc2c(ncn2COC(CO)CO)c(=O)[nH]1,inactive,–
COc1ccccc1OCCNCC(O)COc1cccc2[nH]c3ccccc3c12 (stereo not drawn),inactive,–
CC(CCc1ccc(O)cc1)NCCc1ccc(O)c(O)c1 (stereo not drawn),–,13.1% (inactive)
Cc1cc(C(C)(C)C)cc(C)c1CC1=NCCN1,inactive,–
OCCN(CCO)c1nc(N2CCCCC2)c2nc(N(CCO)CCO)nc(N3CCCCC3)c2n1,–,-14% (inactive)
Cc1cn([C@H]2C=C[C@@H](CO)O2)c(=O)[nH]c1=O,inactive,–
COc1ccc2[nH]cc(CCNC(C)=O)c2c1,inactive,–

SMILES,outcome,"activity change, negative = cytotoxic"
COc1ccccc1OCC(O)CN1CCN(CC(=O)Nc2c(C)cccc2C)CC1 (stereo not drawn),inactive,–
C[C@](N)(Cc1ccc(O)c(O)c1)C(=O)O,–,20.4% (inactive)
Fc1ccc([C@@H]2CCNC[C@H]2COc2ccc3c(c2)OCO3)cc1,inactive,–
Cn1cnc2c1c(=O)[nH]c(=O)n2C,–,21.5% (inactive)
CC(C)C(=O)Nc1ccc([N+](=O)[O-])c(C(F)(F)F)c1,–,-5.27% (inactive)
O=C1Cc2cc(CCN3CCN(c4nsc5ccccc45)CC3)c(Cl)cc2N1,inactive,–
CC(C(=O)O)c1cccc(C(=O)c2ccccc2)c1 (stereo not drawn),–,14.6% (inactive)
O=c1c(-c2ccc(O)cc2)coc2cc(O)cc(O)c12,inactive,–
CC1COc2c(N3CCN(C)CC3)c(F)cc3c(=O)c(C(=O)O)cn1c23 (stereo not drawn),–,27.3% (inactive)
Cn1c(=O)c2[nH]cnc2n(C)c1=O,inactive,–
CN1CCC(=C2c3ccccc3C=Cc3ccccc32)CC1,–,10.1% (inactive)
NC(=O)NO,inactive,–
O=c1[nH]cc(F)c(=O)[nH]1,inactive,–
Clc1ccccc1C(c1ccccc1)(c1ccccc1)n1ccnc1,–,8.56% (inactive)
CCC1(c2ccccc2)C(=O)NCNC1=O,–,4.95% (inactive)
CC(COc1ccccc1)N(CCCl)Cc1ccccc1 (stereo not drawn),inactive,–
Cc1ccc(-c2cc(C(F)(F)F)nn2-c2ccc(S(N)(=O)=O)cc2)cc1,–,5.78% (inactive)
